Results from PubChem BioAssay.
Calls of active or inactive are those of the source.

How the values were obtained:
Albumin (Bos taurus) = Albumin (Bos taurus) (UniProt P02769); assay: compounds binding labelled BSA control protein – biochemical, small-molecule microarray, Alexa647 label, 635/667 nm fluorescence, artefact control for SMM control protein annotation, profiling panel (AID 1118); conditions: BSA-A647 binding, fluorescence 635 nm, higher = more signal;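 further: score merges 667 nm emission intensity and signal-to-noise per printed compound spot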
[1] = probe aXIP binding to arrayed compounds – biochemical, NeuroSMM set, 635/667 nm fluorescence, primary screen (AID 1119); conditions: small-molecule microarray, higher = more signal, called active from +8 up or from −8 down;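 further: probe is the protein aXip251-270 applied at 1 µg/mL to compound-printed slides; binding of probe to printed compounds measured as 667 nm fluorescence plus signal to noise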
[2] = probe aNOTCH3 binding on compound microarray – biochemical, small-molecule microarray, 635/667 nm fluorescence, primary screen (AID 1120); conditions: higher = more signal;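 further: probe is a biotin-tagged antibody raised against NOTCH3 rather than NOTCH3 protein; score merges spot fluorescence near 667 nm with spot signal to noise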
[3] = probe aNOTCH2 binding on compound microarray – biochemical, small-molecule microarray, 635/667 nm fluorescence, primary screen (AID 1121); conditions: higher = more signal;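 further: score merges feature fluorescence read at 667 nm with its signal to noise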
[4] = molecular target: Carbonic anhydrase 2 (Homo sapiens) (UniProt P00918); assay: compounds binding carbonic anhydrase 2 – biochemical, small-molecule microarray, Alexa647-labelled CAII, profiling panel (AID 1122); conditions: CAII-A647 binding fluorescence, higher = more signal
[5] = COS7 lysate on small-molecule microarray, probe aHis, 635 nm (AID 1123); conditions: COS7 cell lysate, fluorescence, higher = more signal;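 further: z-score combines 667nm fluorescence intensity with signal-to-noise per printed compound spot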
[6] = probe aLAP1 signal on lysate-treated microarray – cell lysate, small-molecule microarray, COS7 lysate, primary screen (AID 1124); conditions: probe aLAP1, fluorescence, higher = more signal;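 further: lysate comes from COS7 cells expressing LAP1 and is applied at 0.3 µg/mL; score merges spot fluorescence near 667 nm with signal-to-noise over triplicate slides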
Sam68 (KHDRBS1) = assay: compounds binding KHDRBS1 protein – biochemical, small-molecule microarray, 635 nm fluorescence, primary screen (AID 1125); conditions: higher = more signal;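 further: score merges 667 nm channel intensity with signal to noise over triplicate slides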
[7] = system: Chordin-like protein 2 (CHRDL2); assay: compounds binding chordin-like 2 – biochemical, small-molecule microarray, 635 nm fluorescence, primary screen (AID 1126); conditions: fluorescence 635 nm, higher = more signal;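 further: printed compound slides probed with Chrdl2 protein at 4 µg/mL for 1 h at 4 C; score merges 667 nm emission intensity with signal to noise over three replicate slides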
[8] = molecular target: Concanavalin-A (Canavalia ensiformis) (UniProt P02866); assay: compounds binding concanavalin A lectin – biochemical, small-molecule microarray, Alexa647 label, 635 nm, artefact control for SMM control protein annotation, primary screen (AID 1127); conditions: ConA-A647 binding fluorescence, higher = more signal;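 further: z combines 667 nm emission intensity with signal-to-noise across three replicate slides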
Sequence of Concanavalin-A (Canavalia ensiformis) (P02866 whole entry, looked up): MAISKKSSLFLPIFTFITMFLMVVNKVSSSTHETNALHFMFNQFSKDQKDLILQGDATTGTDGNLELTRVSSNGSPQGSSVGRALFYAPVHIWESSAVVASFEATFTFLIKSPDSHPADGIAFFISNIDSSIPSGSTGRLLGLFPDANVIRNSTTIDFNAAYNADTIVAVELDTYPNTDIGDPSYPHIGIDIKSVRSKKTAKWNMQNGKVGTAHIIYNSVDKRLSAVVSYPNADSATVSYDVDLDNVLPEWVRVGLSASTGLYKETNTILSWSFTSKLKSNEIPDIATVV

Sequence of Albumin (Bos taurus) (P02769 whole entry, looked up): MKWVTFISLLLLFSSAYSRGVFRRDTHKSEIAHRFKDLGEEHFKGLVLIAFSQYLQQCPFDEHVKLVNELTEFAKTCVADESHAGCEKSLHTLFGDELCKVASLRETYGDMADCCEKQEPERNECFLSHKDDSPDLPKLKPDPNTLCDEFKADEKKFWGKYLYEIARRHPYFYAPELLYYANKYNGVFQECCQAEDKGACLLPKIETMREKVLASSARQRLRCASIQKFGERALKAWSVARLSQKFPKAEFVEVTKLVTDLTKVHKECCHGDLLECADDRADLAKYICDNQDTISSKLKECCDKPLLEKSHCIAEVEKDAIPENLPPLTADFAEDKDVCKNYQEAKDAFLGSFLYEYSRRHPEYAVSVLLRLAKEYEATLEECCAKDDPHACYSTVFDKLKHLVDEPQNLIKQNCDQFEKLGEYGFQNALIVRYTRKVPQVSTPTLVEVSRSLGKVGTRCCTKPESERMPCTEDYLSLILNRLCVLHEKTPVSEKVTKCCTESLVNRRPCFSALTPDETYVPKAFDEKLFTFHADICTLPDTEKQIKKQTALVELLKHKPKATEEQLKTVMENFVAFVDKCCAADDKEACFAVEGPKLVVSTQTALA

| Structure (SMILES) | composite z-score (Albumin (Bos taurus)) | composite Z-score [1] | composite z-score [2] | composite z-score [3] | composite z-score [4] | composite z-score [5] | composite z-score [6] | composite z-score (Sam68 (KHDRBS1)) | composite z-score [7] | composite z-score [8] |
| --- | --- | --- | --- | --- | --- | --- | --- | --- | --- | --- |
| CC1CC/C=C\[C@H]2OC34C=CCN(CCN5CCOCC5)C(=O)[C@H]3N(CCCCCCO)C(=O)[C@@H]4C2C(=O)O1 (stereo not given in full) | -0.0754 | 0.446 (inactive) | -0.438 | -0.14 | 0.864 | -0.686 | -0.362 | -0.715 | -0.756 | -1.53 |
| COC(=O)[C@@]1(Cc2ccccc2CN=[N+]=[N-])COC(c2ccc(OCCCO)cc2)=N1 | 0.426 | 0.978 (inactive) | -0.425 | -0.0959 | 0.0365 | 2.27 | -0.365 | 0.424 | -2.4 | -1.38 |
| CC(C)C(=C=CC[C@@H](O)c1cccc(OCCO)c1)CCO | 0.161 | -0.137 (inactive) | 0.0996 | -0.0519 | 0.705 | 0.502 | 0.0157 | 0.0316 | 0.55 | -0.114 |
| Cc1ccc(F)cc1S(=O)(=O)N[C@@H]1CCN(Cc2ccc3[nH]ccc3c2)C1 | -0.213 | 0.688 (inactive) | 0.128 | -0.176 | 0.713 | 0.95 | -0.126 | 0.605 | 0.651 | 0.463 |
| CCCCNC(=O)c1ccc(C#C[Si](C)(C)C)c(OC(C)=O)c1 | -0.175 | 0.378 (inactive) | -0.0328 | -0.154 | -0.14 | 0.353 | 0.0462 | 0.469 | 0.782 | 0.0668 |
| C=C(C(=O)CC[C@@H](OC(C)=O)c1cccc(OCCO)c1)C(C)C | 0.371 | 0.566 (inactive) | -0.0311 | -0.148 | 0.862 | 1.82 | 0.0326 | 0.813 | -0.298 | 0.691 |
| COCCCN1C(=O)[C@@]2(Cc3ccccc31)c1ccccc1C(=O)N(Cc1ccccc1OC)[C@H]2c1ccc(CO)cc1 | 0.345 | 0.449 (inactive) | -0.147 | -0.101 | 0.799 | 0.374 | 1.34 | -0.0726 | -1.21 | 0.254 |
| O=C1c2ccccc2[C@@]2(Cc3ccccc3N(Cc3ccccc3)C2=O)[C@H](c2ccc(CO)cc2)N1Cc1ccccc1 | -0.819 | 0.225 (inactive) | -0.132 | -0.125 | 0.19 | -0.137 | 0.407 | -0.42 | -0.845 | -0.571 |
| C=C(COC)C(=O)CC[C@@H](OC(=O)c1cccnc1)c1cccc(OCCO)c1 | 0.0464 | -0.239 (inactive) | 0.158 | -0.107 | 0.75 | 0.148 | -0.292 | 0.804 | 0.423 | -0.095 |
| CCOC(=O)C[C@H]1[C@H](OC(=O)c2ccc(C(=O)c3ccccc3)cc2)[C@@H](NC(=O)c2ccc3ccccc3c2)c2cc(OCCCO)ccc2N1C(=O)c1ccc2ccccc2n1 | 0.544 | 0.159 (inactive) | 0.134 | 0.0683 | 0.342 | 0.853 | 0.653 | 1.09 | 0.345 | 0.707 |
| C=CCC(OC(C)=O)[C@@H]1[C@@H](N(Cc2cc3ccccc3o2)C(=O)c2ccc(-c3ccccc3)cc2)c2cc(OCCCO)ccc2N1C(=O)c1ccc2ccccc2n1 (stereo not given in full) | 0.593 | 0.176 (inactive) | -0.0362 | -0.0901 | 0.0088 | 0.23 | 0.269 | -0.626 | 0.163 | -1.34 |
| COCCCNC(=O)[C@@H]1c2ccccc2C(=O)N(C2CCCCC2)[C@H]1c1ccc(CO)cc1 | -0.527 | -1.17 (inactive) | -0.27 | -0.106 | 0.471 | 1.08 | 0.0117 | -0.724 | -1.23 | -0.247 |
| COCCOC(=O)N1C(=O)[C@@]2(c3cc(C#CC4(O)CCCCCC4)ccc31)[C@H](c1ccc(OCCO)cc1)N1[C@H](c3ccccc3)[C@H](c3ccccc3)OC(=O)[C@H]1[C@@H]2C(=O)N1CCCCCCC1 | 0.571 | 1.12 (inactive) | 1.14 | 0.0899 | 0.357 | 2.47 | 1.02 | 1.31 | 0.744 | 1.15 |
| CC(C)C[C@@H]1NC(=O)[C@@H]2C[C@H](C(=O)O)[C@H](c3ccc(O)cc3)N2C1=O | -1.01 | 0.102 (inactive) | 0.0488 | -0.106 | 0.558 | 0.68 | 0.186 | 1.31 | 1.15 | 1.21 |
| COCC(=C=CC[C@@H](O)c1ccc(OCCO)cc1)C[C@@H](O)COCc1ccccc1 | 0.769 | -0.727 (inactive) | 0.0528 | -0.0796 | 0.805 | 2.3 | 0.686 | 1.28 | 0.0466 | 0.547 |
| CC(c1ccccc1)C(O)C1C=CC2C(=O)N(c3ccccc3)C(=O)C2N1Nc1ccc(C#N)cc1 (stereo not given) | 0.976 | -0.105 (inactive) | 0.609 | -0.0062 | 0.6 | 3.28 | 0.359 | 1.34 | -0.34 | 1.15 |

| Structure (SMILES) | composite z-score (Albumin (Bos taurus)) | composite Z-score [1] | composite z-score [2] | composite z-score [3] | composite z-score [4] | composite z-score [5] | composite z-score [6] | composite z-score (Sam68 (KHDRBS1)) | composite z-score [7] | composite z-score [8] |
| --- | --- | --- | --- | --- | --- | --- | --- | --- | --- | --- |
| CC(C)CNC(=O)[C@@H]1c2ccccc2C(=O)N(Cc2ccccc2Cl)[C@H]1c1ccc(CO)cc1 | -0.261 | 0.191 (inactive) | -0.212 | -0.0404 | 0.687 | 1.57 | 0.397 | -0.537 | -0.686 | -1.68 |
| C=CCC(OC(C)=O)[C@@H]1[C@@H](N(Cc2ccc(-c3cccc(C(F)(F)F)c3)o2)C(=O)c2cccc3ccccc23)c2cc(OCCCO)ccc2N1C(=O)c1ccc2ccccc2n1 (stereo not given in full) | -0.197 | -0.116 (inactive) | 0.0248 | -0.103 | -0.162 | 0.385 | -0.202 | -0.258 | 0.328 | -0.18 |
| COC(=O)[C@@H]1N=C(c2ccc(OCCCO)cc2)O[C@@H]1c1ccccc1CN=[N+]=[N-] | 0.273 | 0.443 (inactive) | 0.181 | -0.0162 | 0.552 | 1.18 | -0.0169 | 0.513 | -0.689 | 0.116 |
| COCCOC(=O)N1C(=O)[C@@]2(c3cc(C#Cc4ccc(OC)cc4)ccc31)[C@H](c1ccc(OCCO)cc1)N1[C@H](c3ccccc3)[C@H](c3ccccc3)OC(=O)[C@H]1[C@@H]2C(=O)N1CCCCCCC1 | 0.807 | 1.44 (inactive) | 1.29 | 0.177 | 0.4 | 2.92 | 1.23 | 1.25 | 1.31 | 0.927 |
| CCCCC(=C=CC[C@@H](O)c1ccc(OCCO)cc1)C[C@@H](O)c1ccccn1 | 0.681 | 0.111 (inactive) | 0.0557 | -0.0785 | 0.326 | -0.0207 | 0.209 | 1.15 | 0.102 | 0.223 |
| COc1ccc(C(O)C2C=CC3C(=O)N(C)C(=O)C3N2Nc2ccc([N+](=O)[O-])cc2[N+](=O)[O-])cc1OCc1ccccc1 (stereo not given) | 0.747 | -0.213 (inactive) | 0.583 | 0.29 | 0.633 | 2.36 | 0.53 | 1.32 | -0.599 | 0.892 |
| C=CCC(OC(C)=O)[C@@H]1[C@@H](N(Cc2cccc3ccccc23)C(=O)c2ccc(C)cc2)c2cc(OCCCO)ccc2N1C(=O)c1ccc2ccccc2n1 (stereo not given in full) | 0.526 | -0.104 (inactive) | 0.366 | 0.0239 | 0.246 | 0.72 | 0.158 | 0.478 | 0.618 | -0.202 |
| Cc1c(NC(=O)/C(C#N)=C/c2ccc(Cl)cc2)c(=O)n(-c2ccccc2)n1C | 0.87 | 1.5 (inactive) | 0.029 | -0.145 | 0.229 | 1.65 | 0.761 | 0.396 | 0.122 | 0.736 |
| CN(C)C(=O)[C@]1(Cc2ccccc2CN=[N+]=[N-])N=C(c2ccc(OCCCO)cc2)O[C@@H]1c1ccccc1N=[N+]=[N-] | 0.873 | -0.118 (inactive) | -0.155 | -0.153 | 0.58 | 2.68 | -0.339 | 1.3 | -0.534 | 1.07 |
| C[N+](C)(C)CCCCCCNC(=O)[C@H]1C[C@H]2C(=O)NCC(=O)N2[C@H]1c1cccc(OCCO)c1 | -0.27 | 0.536 (inactive) | 0.11 | -0.0877 | 0.594 | 1.05 | 0.662 | 0.562 | 1.36 | 0.907 |
| CC(C)C(=C=CC[C@@H](O)c1ccc(OCCO)cc1)CCO | 0.261 | -0.488 (inactive) | -0.0259 | -0.14 | 0.601 | 0.583 | -0.178 | 0.275 | 0.184 | 0.224 |
| CCCCN1CC=CC23O[C@@H]4/C=C\CCC(C)OC(=O)C4[C@H]2C(=O)N(C(C)CO)[C@@H]3C1=O (stereo not given in full) | -1.58 | 0.319 (inactive) | -0.0498 | -0.0907 | 0.822 | -0.986 | 0.103 | -0.879 | -0.0668 | -0.59 |
| CCN(CC)c1ccc(N2CC=CC34O[C@@H]5C=CCOC(=O)[C@@H]5[C@H]3C(=O)N(CCCO)[C@@H]4C2=O)cc1 (stereo not given in full) | -0.997 | 0.547 (inactive) | -0.0971 | -0.14 | 0.862 | 1.4 | -0.39 | 0.425 | -0.773 | -1.74 |
| COCCOC(=O)N1C(=O)[C@@]2(c3cc(C#CC4=CCCCC4)ccc31)[C@H](c1ccccc1OCCO)N1[C@H](c3ccccc3)[C@H](c3ccccc3)OC(=O)[C@H]1[C@@H]2C(N)=O | -0.0123 | -0.463 (inactive) | 0.0174 | -0.0728 | 0.265 | 1.14 | 0.561 | 1.28 | 0.492 | 1.13 |
| C=CCNC(=O)[C@@H]1[C@H]2C(=O)O[C@H](c3ccccc3)[C@H](c3ccccc3)N2[C@H](c2ccc(O)cc2)[C@@]12C(=O)Nc1ccc(C#CC3(O)CCCCCC3)cc12 | -0.277 | 0.156 (inactive) | 0.39 | -0.179 | 0.653 | 1.04 | 0.107 | -0.133 | 0.227 | -0.197 |
| CCCCCN1CC=CC23O[C@@H]4C=CCOC(=O)[C@@H]4[C@H]2C(=O)N(CCCCCO)[C@@H]3C1=O (stereo not given in full) | 0.994 | 0.358 (inactive) | -0.137 | -0.146 | 0.854 | 0.263 | 0.0344 | -0.172 | -1.31 | -0.56 |
